Measured values reported in a collection of fitness landscapes (doi:10.1126/science.1257360).
The full ranking holds about 140,000 sequences; the median of “enrichment ratio after two sorts for PhoP signalling” is about 0, and the highest 2% start at about 11. The full list was thinned out, with the highest values kept by preference.

B1: PhoQ; a variant is named by its letters at X, in order, P23837 (parent)
chain: MKKLLRLFFPLSLRVRFLLATAAVVLVLSLAYGMVALIGYSVSFDKTTFRLLRGESNLFYTLAKWENNKLHVELPENIDKQSPTMTLIYDENGQLLWAQRDVPWLMKMIQPDWLKSNGFHEIEADVNDTSLLLSGDHSIQQQLQEVREDDDDAEMTHSVAVNVYPATSRMPKLTIVVVDTIPVELKSSYMVWSWFIYVLSANLLLVIPLLWVAAWWSLRPIEALAKEVRELEEHNRELLNPATTRELTSLVRNLNRLLKSERERYDKYRTTLTDLTHSLKTPLXXLQXXLRSLRSEKMSVSDAEPVMLEQISRISQQIGYYLHRASMRGGTLLSRELHPVAPLLDNLTSALNKVYQRKGVNISLDISPEISFVGEQNDFVEVMGNVLDNACKYCLEFVEISARQTDEHLYIVVEDDGPGIPLSKREVIFDRGQRVDTLRPGQGVGLAVAREITEQYEGKIVAGESMLGGARMEVIFGRQHSAPKDE

Variants of: B1
Assay: enrichment ratio after two sorts for PhoP signalling (ratio (wild type AVST 3.29)); higher = more functional
Conditions: with PhoP (E. coli)

Variant | enrichment ratio
YMQV | ≤ 0.25
FCDV | ≤ 0.25
TIRM | 5.12
RIQI | ≤ 0.25
TIWS | 15.7
TIQI | 12.3
TIWI | ≤ 0.25
RINR | ≤ 0.25
TITS | 15.9
TIYI | 4.29
AIQI | 0.475
WINR | ≤ 0.25
TINR | 15.4
TIRA | ≤ 0.25
KTHN | ≤ 0.25
SPNA | ≤ 0.25
NRQT | ≤ 0.25
APHK | ≤ 0.25
IMQV | ≤ 0.25
LPRC | ≤ 0.25
EVLG | ≤ 0.25
RINN | ≤ 0.25
TISS | 11.9
WISS | ≤ 0.25
TISA | 10.6
TIEG | 11.8

Variant | enrichment ratio
TIMG | 3.15
TINL | 9.31
TINN | 12.6
RISC | ≤ 0.25
PSEG | ≤ 0.25
TISC | 15
WISC | ≤ 0.25
WFHG | ≤ 0.25
MFFV | ≤ 0.25
SPGL | ≤ 0.25
VISE | ≤ 0.25
FCRN | ≤ 0.25
TIYV | 16.6
TIWV | ≤ 0.25
TIFI | 0.264
TIQH | 12.6
RIAN | ≤ 0.25
WITV | ≤ 0.25
TITV | 15.1
TIKH | ≤ 0.25
TIMV | 1.5
TIAN | 19.6
TIQN | 5.05
TIDV | ≤ 0.25
PPYV | ≤ 0.25
EETS | ≤ 0.25

Variant | enrichment ratio
VSPI | ≤ 0.25
TIAD | ≤ 0.25
TINK | 7.27
TIQP | ≤ 0.25
TIFP | ≤ 0.25
TIVK | ≤ 0.25
TIFC | ≤ 0.25
TITC | 12.2
TIGS | 15
TIAA | 12
AIAA | 9.24
TIQQ | 16.4
TIFA | ≤ 0.25
AMHL | ≤ 0.25
PQHY | ≤ 0.25
EMES | ≤ 0.25
LHSI | ≤ 0.25
LTDV | ≤ 0.25
PMYR | ≤ 0.25
LERK | ≤ 0.25
TIGD | 11.6
TIQR | 16
WIQR | ≤ 0.25
TIEH | 27.9
TIMD | ≤ 0.25
TINH | 34.4

Variant | enrichment ratio
TIRI | 2.01
RIEH | ≤ 0.25
TINT | 4.95
TITH | 1.26
TIGR | 5.97
TITD | ≤ 0.25
FADQ | ≤ 0.25
MASY | ≤ 0.25
PWSE | ≤ 0.25
ECDR | ≤ 0.25
AKEC | ≤ 0.25
PVAT | ≤ 0.25
GNSV | 8.29
GGSV | 23.9
MGSV | 15.6
MGWR | ≤ 0.25
RGSV | ≤ 0.25
GIMV | 2.38
YHSV | ≤ 0.25
NGSV | ≤ 0.25
TGSV | 17.2
NISV | 3.96
GISV | 11.2
MGSK | ≤ 0.25
YIFP | ≤ 0.25
IYDW | ≤ 0.25

Variant | enrichment ratio
LKWY | ≤ 0.25
FTWQ | ≤ 0.25
GAMI | 18.9
GEMI | 84
GANW | ≤ 0.25
GEMS | 4.64
GEMD | ≤ 0.25
GAMV | ≤ 0.25
HTQK | ≤ 0.25
QEKV | ≤ 0.25
MKDS | ≤ 0.25
VMDC | ≤ 0.25
HYLA | ≤ 0.25
THAI | 14.8
SHAI | ≤ 0.25
SGAT | 5.6
TGAI | 12.3
SGAI | 12.3
SGKR | ≤ 0.25
NSAI | 0.375
CFAI | ≤ 0.25
TSAI | 16.9
NHAI | ≤ 0.25
KSAI | ≤ 0.25
RGAI | ≤ 0.25
HRPD | ≤ 0.25

Variant | enrichment ratio
FYDW | ≤ 0.25
TKHK | ≤ 0.25
AFWS | ≤ 0.25
EVSQ | ≤ 0.25
SCCW | 5.25
TARR | 0.314
PTWW | ≤ 0.25
TDAI | 13.6
KDAI | ≤ 0.25
ADAI | 4.82
TQTK | ≤ 0.25
TQFC | 8.5
TQTC | 18.9
NQSC | ≤ 0.25
TQTA | 5.01
GQTM | ≤ 0.25
FQTM | ≤ 0.25
TQSC | 15.3
TQTM | 22.5
FPER | ≤ 0.25
LWDG | ≤ 0.25
AEGV | 17.5
AIGV | ≤ 0.25
AHGV | ≤ 0.25
